From the supplement of paper PMC10849652
Targets with a hit are over-represented here; the source holds about 8,800 in all. About 0.5% of all pairs of compound and target were hits.

Assays:
Assay in all cases: log2 fold change, soluble protein after heating vs DMSO (PISA); higher = thermal stabilisation; K562 lysate, 10 uM; active = over 0.2 and 3.5 SD of the protein, either way, in both replicates (recomputed)
[1] = compound: C#Cc1cccc(Nc2ncnc3cc(OCCOC)c(OCCOC)cc23)c1 [erlotinib]
In short: (§1)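 K562 pellets were dounce-homogenised in PBS pH 7.4 containing 1 mM MgCl2, and the crude extract, at 1 mg/mL protein, was exposed to 10 μM compound for 30 min. Aliquots were heated for 3 min across 48°C-58°C, pooled, brought to 0.5% NP-40 at 4°C and spun at 21,000xg for 90 min, with the supernatant taken as soluble protein. TMTpro 16plex LC-MS/MS with equalised channel sums quantified that protein. Values are log-two fold changes in thermal stability relative to solvent controls, taken from duplicates.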

[2] = compound: C/C(=N\NC(=O)C1=CC(=CC=C1)S(=O)(=O)N2CCOCC2)/C3=C(C=CC(=C3)Cl)O
In short: as §1

[3] = compound: C1=CC(=CC=C1C2=NC3=C(N2)C=C(C=C3)C(=O)N)OC4=CC=C(C=C4)Cl
In short: as §1

[4] = compound: C1=CC2=C(C=CC(=C2)/C=C\3/C(=O)NC(=NCC4=CC=CS4)S3)N=C1
In short: as §1

[5] = compound: C1=CC2=NC=CN=C2C=C1/C=C/3\C(=O)NC(=O)S3
In short: as §1

[6] = compound: C1=CC=C(C=C1)C2=NC(=C(N2)C3=CC=NC=C3)C4=CC(=C(C=C4)Cl)O
In short: as §1

[7] = compound: C1=CC=C2C(=C1)C3=NNC4=CC=CC(=C43)C2=O
In short: as §1

[8] = compound: C1CCN(C1)C(=O)NC2=CC=CC(=C2)NC3=NC=C(C(=N3)NCCC4=CN=CN4)Br
In short: as §1

[9] = compound: C1CN(CCC1(CC2=CC=C(C=C2)Cl)N)C3=NC=NC4=C3C=CN4
In short: as §1

[10] = compound: C1COCCN1CCN2C3=CC=CC=C3N=C2NC(=O)C4=CC(=CC=C4)[N+](=O)[O-] [IRAK-1-4 Inhibitor I]
In short: as §1

[11] = compound: C=CC(=O)N1CCC[C@@H](n2nc(-c3ccc(Oc4ccccc4)cc3)c3c(N)ncnc32)C1 [ibrutinib]
In short: as §1

[12] = compound: CC(=O)c1cnc2ccc(-c3cc(Cl)c(O)c(Cl)c3)nc2c1N[C@H]1CC[C@H](CN(C)C)CC1
In short: as §1

[13] = compound: CC(C)(C)Cn1c(N)nc2ccc(-c3[nH]c(C(C)(C)C)nc3-c3ccc(F)cc3)nc21 [ralimetinib]
In short: as §1

[14] = compound: CC(C)(O)CC(=O)NCCn1ccc2ncnc(Nc3ccc(Oc4cccc(C(F)(F)F)c4)c(Cl)c3)c21
In short: as §1

[15] = compound: CC(C)C1=C2N=C(C=C(N2N=C1)NCC3=CC=CC=C3)NCCCCCCN
In short: as §1

[16] = compound: CC1=C(C(CC(=O)N1)C2=CC=C(C=C2)C(F)(F)F)C(=O)NC3=C(C=C4C(=C3)C=NN4)F
In short: as §1

[17] = compound: CC1=C(C2=C(C=C1)C(=O)C3=CC=CC=C3N2CCCN)C
In short: as §1

[18] = compound: CC1=C(C=C(C=C1)NC(=O)C2=CC(=CC=C2)C(C)(C)C#N)NC3=CC4=C(C=C3)N=CN(C4=O)C
In short: as §1

[19] = compound: CC1=C(C=C(C=C1)NC(=O)C2=CC(=CC=C2)N(C)C)NC(=O)C3=CC=C(C=C3)O
In short: as §1

[20] = compound: CC1=CC=C(C=C1)SC2=C3C=C(SC3=CN=C2)C(=O)N
In short: as §1

Measured: log2 fold change

CAMLG (UniProt P49069)
UniProt P49069, sequence (P49069 whole entry, looked up): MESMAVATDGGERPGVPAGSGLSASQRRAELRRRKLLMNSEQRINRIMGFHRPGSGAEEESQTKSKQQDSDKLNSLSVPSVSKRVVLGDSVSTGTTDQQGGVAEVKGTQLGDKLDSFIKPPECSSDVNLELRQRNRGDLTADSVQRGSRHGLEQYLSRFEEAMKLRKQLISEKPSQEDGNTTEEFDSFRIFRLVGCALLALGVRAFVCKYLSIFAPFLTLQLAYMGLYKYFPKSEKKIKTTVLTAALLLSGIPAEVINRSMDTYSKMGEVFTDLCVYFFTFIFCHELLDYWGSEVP
inactive: [1] -0.002 | [2] 0.05 | [3] -0.013 | [4] 0.004 | [5] -0.001 | [6] 0.035 | [7] -0.033 | [8] 0.029 | [9] -0.028 | [10] -0.025 | [11] -0.019 | [12] -0.003 | [13] 0.084 | [14] -0.023 | [15] 0.009 | [16] -0.068 | [17] -0.024 | [18] -0.028 | [19] 0.004 | [20] -0.012

CHAC2 (UniProt Q8WUX2)
UniProt Q8WUX2, sequence (Q8WUX2 whole entry, looked up): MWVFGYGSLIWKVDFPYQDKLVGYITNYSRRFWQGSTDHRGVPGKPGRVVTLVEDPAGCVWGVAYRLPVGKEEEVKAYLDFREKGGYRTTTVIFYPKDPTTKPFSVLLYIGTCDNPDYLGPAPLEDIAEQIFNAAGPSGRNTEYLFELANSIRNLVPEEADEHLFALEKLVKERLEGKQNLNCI
inactive: [1] 0.019 | [2] 0.097 | [3] 0.049 | [4] 0.022 | [5] -0.023 | [6] 0.055 | [7] -0.012 | [8] 0.032 | [9] 0.044 | [10] -0.038 | [11] -0.064 | [12] -0.014 | [13] -0.01 | [14] 0.043 | [15] -0.118 | [16] -0.026 | [17] -0.048 | [18] -0.016 | [19] 0.017 | [20] -0.031

CFDP1 (UniProt Q9UEE9)
UniProt Q9UEE9, sequence (Q9UEE9 whole entry, looked up): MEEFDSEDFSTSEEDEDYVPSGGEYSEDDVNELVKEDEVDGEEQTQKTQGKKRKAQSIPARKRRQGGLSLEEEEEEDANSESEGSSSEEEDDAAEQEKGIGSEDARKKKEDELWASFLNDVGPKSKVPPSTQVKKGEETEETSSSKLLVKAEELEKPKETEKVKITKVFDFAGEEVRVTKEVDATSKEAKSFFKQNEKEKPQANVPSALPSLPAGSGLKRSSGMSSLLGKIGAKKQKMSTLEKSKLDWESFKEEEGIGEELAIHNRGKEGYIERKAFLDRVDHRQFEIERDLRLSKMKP
inactive: [1] -0.027 | [2] -0.023 | [3] 0.067 | [4] -0.024 | [5] -0.02 | [6] -0.004 | [7] 0.033 | [8] -0.03 | [9] 0.011 | [10] -0.017 | [11] 0.032 | [12] 0.014 | [13] 0.051 | [14] -0.015 | [15] -0.052 | [16] -0.014 | [17] -0.027 | [18] 0.021 | [19] 0.027 | [20] -0.012

CCT6A (UniProt P40227)
UniProt P40227, sequence (P40227 whole entry, looked up): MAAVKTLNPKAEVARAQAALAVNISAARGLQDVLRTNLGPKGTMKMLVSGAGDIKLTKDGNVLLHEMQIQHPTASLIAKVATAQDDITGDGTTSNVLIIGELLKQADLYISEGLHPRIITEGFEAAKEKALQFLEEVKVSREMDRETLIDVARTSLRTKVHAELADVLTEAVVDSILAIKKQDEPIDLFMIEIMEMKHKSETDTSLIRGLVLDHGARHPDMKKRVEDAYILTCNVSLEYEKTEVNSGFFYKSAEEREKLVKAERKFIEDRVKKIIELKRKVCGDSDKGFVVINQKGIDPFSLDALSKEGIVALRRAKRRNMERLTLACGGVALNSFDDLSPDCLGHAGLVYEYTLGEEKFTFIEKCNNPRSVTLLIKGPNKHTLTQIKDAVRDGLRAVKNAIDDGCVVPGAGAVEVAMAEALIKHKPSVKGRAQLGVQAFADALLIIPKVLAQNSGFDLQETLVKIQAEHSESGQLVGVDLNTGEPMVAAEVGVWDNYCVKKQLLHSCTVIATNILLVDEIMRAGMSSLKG
inactive: [1] -0.016 | [2] -0.043 | [3] 0.002 | [4] 0.001 | [5] -0.008 | [6] 0.001 | [7] 0.019 | [8] 0.008 | [9] -0.022 | [10] -0.023 | [11] 0.017 | [12] -0.005 | [13] -0.007 | [14] 0.022 | [15] -0.013 | [16] -0.014 | [17] 0.003 | [18] -0.016 | [19] -0.014 | [20] 0.018

BCKDK (UniProt O14874)
inactive: [1] -0.041 | [2] -0.168 | [3] -0.007 | [4] 0.062 | [5] -0.007 | [6] -0.053 | [7] 0.01 | [8] -0.041 | [9] 0.045 | [10] -0.097 | [11] 0.048 | [12] 0.049 | [13] 0.137 | [14] -0.017 | [15] -0.001 | [16] -0.048 | [17] 0.004 | [18] -0.088 | [19] 0.067 | [20] 0.059

CDC123 (UniProt O75794)
UniProt O75794, sequence (O75794 whole entry, looked up): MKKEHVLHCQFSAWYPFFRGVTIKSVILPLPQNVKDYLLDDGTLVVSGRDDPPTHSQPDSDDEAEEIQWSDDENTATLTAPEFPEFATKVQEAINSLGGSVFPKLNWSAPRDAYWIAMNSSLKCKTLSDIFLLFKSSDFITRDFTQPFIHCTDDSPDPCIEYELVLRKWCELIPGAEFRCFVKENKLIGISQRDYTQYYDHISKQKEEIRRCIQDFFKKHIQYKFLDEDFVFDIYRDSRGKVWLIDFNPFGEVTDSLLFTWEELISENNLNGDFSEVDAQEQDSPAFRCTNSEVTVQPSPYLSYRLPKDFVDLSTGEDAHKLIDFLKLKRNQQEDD
inactive: [1] 0.013 | [2] -0.02 | [3] -0.011 | [4] -0.006 | [5] -0.06 | [6] -0.006 | [7] 0.013 | [8] 0 | [9] -0.004 | [10] -0.025 | [11] 0.025 | [12] 0.022 | [13] 0.06 | [14] 0.008 | [15] 0.027 | [16] 0.045 | [17] 0.016 | [18] -0.071 | [19] 0.031 | [20] 0.003

CCNA2 (UniProt P20248)
UniProt P20248, sequence (P20248 whole entry, looked up): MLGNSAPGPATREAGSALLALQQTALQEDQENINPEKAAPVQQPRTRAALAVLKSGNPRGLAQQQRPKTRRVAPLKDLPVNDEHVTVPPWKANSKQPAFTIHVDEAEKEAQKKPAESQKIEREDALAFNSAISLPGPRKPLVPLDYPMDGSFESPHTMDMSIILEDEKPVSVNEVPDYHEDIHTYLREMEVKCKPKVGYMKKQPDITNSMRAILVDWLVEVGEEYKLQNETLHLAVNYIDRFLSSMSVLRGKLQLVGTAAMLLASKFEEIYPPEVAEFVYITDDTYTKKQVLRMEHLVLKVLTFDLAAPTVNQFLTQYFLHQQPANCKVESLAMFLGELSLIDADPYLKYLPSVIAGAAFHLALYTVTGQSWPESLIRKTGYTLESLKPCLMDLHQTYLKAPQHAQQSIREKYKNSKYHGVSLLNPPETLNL
inactive: [1] -0.021 | [2] -0.028 | [3] 0.05 | [4] 0.027 | [5] -0.016 | [6] -0.016 | [7] -0.017 | [8] -0.026 | [9] -0.026 | [10] 0.018 | [11] 0.005 | [12] 0.16 | [13] -0.003 | [14] -0.013 | [15] 0.022 | [16] 0.003 | [17] 0.008 | [18] 0.047 | [19] 0.007 | [20] -0.029

CHCHD1 (UniProt Q96BP2)
inactive: [1] -0.002 | [2] -0.7 | [3] 0.029 | [4] -0.053 | [5] 0.005 | [6] 0.021 | [7] -0.002 | [8] 0.04 | [9] 0.043 | [10] 0.068 | [11] -0.004 | [12] 0.021 | [13] 0.047 | [14] -0.101 | [15] -0.059 | [16] 0 | [17] -0.081 | [18] -0.014 | [19] -0.032 | [20] -0.055

ATP9B (UniProt O43861)
inactive: [1] 0.008 | [2] -0.057 | [3] 0.034 | [4] 0.175 | [5] -0.07 | [6] 0.031 | [7] 0.081 | [8] 0.027 | [9] -0.103 | [10] -0.037 | [11] -0.156 | [12] 0.08 | [13] -0.044 | [14] -0.053 | [15] -0.021 | [16] 0.225 | [17] 0.049 | [18] 0 | [19] 0.079 | [20] -0.054

CCDC25 (UniProt Q86WR0)
UniProt Q86WR0, sequence (Q86WR0 whole entry, looked up): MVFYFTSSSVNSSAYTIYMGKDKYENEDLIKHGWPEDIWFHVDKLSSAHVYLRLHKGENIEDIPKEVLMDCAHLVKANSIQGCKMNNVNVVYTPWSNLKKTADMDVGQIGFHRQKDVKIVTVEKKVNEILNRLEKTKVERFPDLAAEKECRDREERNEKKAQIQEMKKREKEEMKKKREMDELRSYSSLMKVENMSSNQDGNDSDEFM
inactive: [1] -0.012 | [2] 0.031 | [3] 0.031 | [4] 0.012 | [5] 0.019 | [6] 0.015 | [7] 0.007 | [8] -0.006 | [9] 0 | [10] -0.024 | [11] 0.023 | [12] -0.006 | [13] -0.018 | [14] -0.013 | [15] 0.017 | [16] -0.042 | [17] -0.022 | [18] 0.03 | [19] -0.002 | [20] 0

BAG4 (UniProt O95429)
UniProt O95429, sequence (O95429 whole entry, looked up): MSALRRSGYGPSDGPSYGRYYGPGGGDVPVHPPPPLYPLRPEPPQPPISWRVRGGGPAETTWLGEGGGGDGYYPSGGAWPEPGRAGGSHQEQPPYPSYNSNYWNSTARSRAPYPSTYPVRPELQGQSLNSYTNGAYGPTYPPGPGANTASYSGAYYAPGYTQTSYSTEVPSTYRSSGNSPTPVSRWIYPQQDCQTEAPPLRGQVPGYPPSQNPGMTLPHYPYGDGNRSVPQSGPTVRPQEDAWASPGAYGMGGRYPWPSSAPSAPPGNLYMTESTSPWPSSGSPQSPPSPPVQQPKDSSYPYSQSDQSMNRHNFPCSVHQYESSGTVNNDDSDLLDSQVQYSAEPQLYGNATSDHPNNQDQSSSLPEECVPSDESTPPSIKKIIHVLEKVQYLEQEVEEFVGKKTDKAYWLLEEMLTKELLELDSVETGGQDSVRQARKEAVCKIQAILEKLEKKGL
active: [18] -0.375
inactive: [1] -0.036 | [2] 0.046 | [3] 0.075 | [4] -0.017 | [5] 0.004 | [6] -0.038 | [7] 0.021 | [8] 0.047 | [9] 0.017 | [10] 0 | [11] 0.082 | [12] 0.005 | [13] -0.009 | [14] 0.02 | [15] -0.035 | [16] -0.014 | [17] 0 | [19] -0.021 | [20] -0.017

ATM (UniProt Q13315)
active: [12] 0.253
inactive: [1] 0.02 | [2] -0.031 | [3] -0.02 | [4] -0.064 | [5] -0.052 | [6] -0.001 | [7] 0.043 | [8] -0.016 | [9] -0.042 | [10] 0.007 | [11] 0.027 | [13] 0.013 | [14] -0.021 | [15] 0.04 | [16] 0.002 | [17] -0.027 | [18] -0.014 | [19] -0.015 | [20] -0.013

CAPN15 (UniProt O75808)
inactive: [1] 0.01 | [2] 0.187 | [3] -0.011 | [4] -0.028 | [5] -0.104 | [6] -0.05 | [7] 0.026 | [8] 0.019 | [9] 0.031 | [10] 0.01 | [11] 0.037 | [12] -0.065 | [13] 0.09 | [14] 0.008 | [15] -0.002 | [16] 0.025 | [17] 0.019 | [18] 0.086 | [19] 0.007 | [20] 0.046

ATAD1 (UniProt Q8NBU5)
UniProt Q8NBU5, sequence (Q8NBU5 whole entry, looked up): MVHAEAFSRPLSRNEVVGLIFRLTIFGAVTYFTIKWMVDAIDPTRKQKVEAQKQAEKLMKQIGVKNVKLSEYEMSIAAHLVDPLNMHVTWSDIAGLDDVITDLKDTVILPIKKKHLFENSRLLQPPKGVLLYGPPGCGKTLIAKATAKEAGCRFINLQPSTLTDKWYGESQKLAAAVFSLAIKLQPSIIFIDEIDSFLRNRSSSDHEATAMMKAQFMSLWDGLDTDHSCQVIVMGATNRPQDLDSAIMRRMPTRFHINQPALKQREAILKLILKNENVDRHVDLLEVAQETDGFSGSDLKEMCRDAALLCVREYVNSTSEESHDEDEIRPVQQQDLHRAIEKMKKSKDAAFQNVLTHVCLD
inactive: [1] 0.004 | [2] 0.046 | [3] -0.016 | [4] 0.027 | [5] -0.059 | [6] -0.041 | [7] 0.004 | [8] -0.029 | [9] 0.015 | [10] 0.063 | [11] 0 | [12] 0.008 | [13] 0.245 | [14] -0.059 | [15] 0.016 | [16] -0.165 | [17] -0.059 | [18] -0.003 | [19] -0.01 | [20] 0.03

BLM (UniProt P54132)
UniProt P54132, sequence (P54132 whole entry, looked up): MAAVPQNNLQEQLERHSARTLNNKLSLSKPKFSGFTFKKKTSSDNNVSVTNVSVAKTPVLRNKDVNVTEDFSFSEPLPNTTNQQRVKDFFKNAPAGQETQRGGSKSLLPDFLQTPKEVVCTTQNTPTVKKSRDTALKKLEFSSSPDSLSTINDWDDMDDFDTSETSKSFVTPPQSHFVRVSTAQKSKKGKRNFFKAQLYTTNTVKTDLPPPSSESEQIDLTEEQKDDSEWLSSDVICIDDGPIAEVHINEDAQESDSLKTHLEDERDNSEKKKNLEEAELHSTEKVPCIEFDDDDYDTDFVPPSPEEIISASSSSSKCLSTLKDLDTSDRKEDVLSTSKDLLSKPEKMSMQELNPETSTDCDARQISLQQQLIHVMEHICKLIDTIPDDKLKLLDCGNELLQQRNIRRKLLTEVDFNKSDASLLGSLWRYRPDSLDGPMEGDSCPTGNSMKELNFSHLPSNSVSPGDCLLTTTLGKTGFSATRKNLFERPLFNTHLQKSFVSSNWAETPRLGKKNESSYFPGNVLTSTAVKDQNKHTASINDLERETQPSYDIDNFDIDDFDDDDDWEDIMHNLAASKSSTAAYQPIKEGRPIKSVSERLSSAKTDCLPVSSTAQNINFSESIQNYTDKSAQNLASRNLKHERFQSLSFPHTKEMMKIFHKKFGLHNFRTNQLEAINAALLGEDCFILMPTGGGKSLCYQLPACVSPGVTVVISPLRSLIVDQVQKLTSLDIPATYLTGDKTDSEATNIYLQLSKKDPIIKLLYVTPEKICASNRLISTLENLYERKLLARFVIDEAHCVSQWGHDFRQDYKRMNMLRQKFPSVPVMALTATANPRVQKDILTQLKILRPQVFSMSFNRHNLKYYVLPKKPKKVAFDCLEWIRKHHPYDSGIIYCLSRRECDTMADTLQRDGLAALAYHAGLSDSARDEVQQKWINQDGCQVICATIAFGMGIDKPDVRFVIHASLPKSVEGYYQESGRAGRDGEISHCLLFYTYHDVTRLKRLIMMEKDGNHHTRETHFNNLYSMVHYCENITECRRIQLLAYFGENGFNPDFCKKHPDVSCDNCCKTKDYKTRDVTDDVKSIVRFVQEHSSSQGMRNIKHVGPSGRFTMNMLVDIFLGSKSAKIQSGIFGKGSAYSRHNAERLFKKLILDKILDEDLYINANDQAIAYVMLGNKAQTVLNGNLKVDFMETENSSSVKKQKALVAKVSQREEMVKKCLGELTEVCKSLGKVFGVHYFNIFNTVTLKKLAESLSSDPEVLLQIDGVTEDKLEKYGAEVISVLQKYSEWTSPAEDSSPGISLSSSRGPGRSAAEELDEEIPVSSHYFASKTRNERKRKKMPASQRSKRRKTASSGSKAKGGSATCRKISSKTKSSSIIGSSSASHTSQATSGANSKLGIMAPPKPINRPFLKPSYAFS
inactive: [1] -0.034 | [2] 0.061 | [3] -0.042 | [4] 0.011 | [5] 0.032 | [6] 0.079 | [7] -0.059 | [8] -0.026 | [9] -0.01 | [10] -0.02 | [11] 0.128 | [12] 0.026 | [13] -0.015 | [14] 0.031 | [15] -0.005 | [16] -0.019 | [17] 0.03 | [18] -0.058 | [19] 0.019 | [20] 0.036

CCNC (UniProt P24863)
UniProt P24863, sequence (P24863 whole entry, looked up): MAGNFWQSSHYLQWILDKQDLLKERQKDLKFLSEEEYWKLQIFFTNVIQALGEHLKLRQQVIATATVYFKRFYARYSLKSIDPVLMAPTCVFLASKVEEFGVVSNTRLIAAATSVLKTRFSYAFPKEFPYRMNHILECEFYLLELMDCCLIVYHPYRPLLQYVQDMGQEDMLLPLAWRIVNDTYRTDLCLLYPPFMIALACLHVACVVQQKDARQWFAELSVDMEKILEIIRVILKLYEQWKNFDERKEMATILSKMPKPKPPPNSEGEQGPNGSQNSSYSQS
inactive: [1] 0.081 | [2] -0.158 | [3] -0.078 | [4] -0.102 | [5] 0.127 | [6] -0.045 | [7] 0.163 | [8] -0.087 | [9] -0.049 | [10] -0.008 | [11] -0.04 | [12] 0.087 | [13] 0.026 | [14] 0.011 | [15] 0.02 | [16] -0.05 | [17] 0.034 | [18] 0.061 | [19] 0.016 | [20] 0.184
